Measured values published in PubChem BioAssay (NCI).
This is part of a sample that, as a whole, favours compounds with a hit. Of some 83,000 tested, about 20% had one in any assay.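 Interpretation: 100, growth as untreated; towards 0, rising growth inhibition; 0, no net growth; 0 to -100, cell death. Compounds scoring below 10 were considered active.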 Activity calls are given as the source filed them.

system: UACC-62 melanoma; experiment: NCI-60 one-dose screen, 48 h (100 = growth as untreated, 0 = no growth, -100 = all killed); settings: 10 µM unless noted

Structure (SMILES) | growth
COc1ccc(/C=C/C(c2cc(OC)c(OC)c(OC)c2)n2cncn2)cc1O (centres undefined) | 37.5% (inactive)
COc1ccc(-c2cn(Cc3cc4ccccc4s3)nn2)cc1OCCN1CCCCC1 | 83.8% (inactive)
COc1ccc(-c2nc3c(c(-c4ccc(Cl)cc4)nn3-c3ccccc3)c(-c3ccccc3)c2C#N)cc1 | 98.5% (inactive)
COc1ccc2c(c1)CC[C@@H]1[C@@H]2CC[C@]2(C)C3C(=CC(COC(C)=O)C4C(=O)N(c5ccc(Cl)cc5)C(=O)C43)C[C@@H]12 (some centres undefined) | 83.2% (inactive)
COc1cc(/C=C/C(=O)N2CCN(C(=O)c3cc(OC)c(OC)c(OC)c3)CC2)ccc1OCCCOc1cc2c(cc1OC)C(=O)N1CCC[C@H]1C=N2 | -90.1% (active)
CSc1nc2ccc(C)cc2cc1/C=C1/C=C(c2ccccc2)NC1=O | 71.9% (inactive)
Cc1ccc2c(c1)sc1nc(-c3c[nH]c4ccccc34)c(Nc3ccccc3)n12 | 89.4% (inactive)
N=C(N)c1ccc(-c2ccc(-c3ccccc3)o2)o1 | 61.9% (inactive)
CN1C(=O)N2CN3CCCN(C3)CN3C(=S)NC1C23 (centres undefined) | 101% (inactive)
Clc1ccc(-c2cc(-c3ccccc3)nc(N3CCN(CCCNc4ccnc5cc(Cl)ccc45)CC3)n2)cc1 | 51% (inactive)
COc1cc(/C=C/c2cc(/C=C/c3ccc(O)c(OC)c3)n(C(=O)Nc3ccc(Cl)cc3)n2)ccc1O | 4.06% (active)
N#Cc1c(-c2ccccc2)nc2c(c(-c3ccc(Cl)cc3)nn2-c2ccccc2)c1-c1ccc([N+](=O)[O-])cc1 | 86.5% (inactive)
COc1ccc(Oc2ccc(/C=C/C(=O)c3cc4ccccc4oc3=O)cc2)cc1 | 76.7% (inactive)
O=[N+]([O-])c1c(O)c(Cl)cc(Cl)c1Cl | 100% (inactive)
O=S(O)c1cc(Cl)cc(Cl)c1OCc1ccccc1 | 107% (inactive)
Cc1oc(-c2ccc(Cl)cc2)nc1C1=NN(C(=O)c2ccncc2)C(c2ccccc2)C1 (centres undefined) | 72.9% (inactive)
CS(=O)(=O)c1ccc(-c2nc3ccccc3n2CC(=O)N/N=C/c2ccccc2)cc1 | 94.4% (inactive)
CCCn1c(=S)sc2c(NNC(C)=O)nc(C)nc21 | 93% (inactive)
N#CSc1c[nH]c2ccc(/C=C/C(=O)/C=C(O)/C=C/c3ccc4[nH]cc(SC#N)c4c3)cc12 | 26.3% (inactive)
Fc1cccc(-c2nc(-c3c[nH]c4ncccc34)cs2)c1 | 73.1% [100 µM] (inactive)

Structure (SMILES) | growth
COc1ccc(Oc2ccc(/C=C/C(=O)c3ccc(OC)c(OC)c3)cc2)cc1 | 67.5% (inactive)
CCCCn1c(NC(C)=O)c(S(=O)(=O)c2ccccc2)c2nc3ccccc3nc21 | 97.8% (inactive)
COc1cc(O)c2c(=O)c3c(CC=C(C)C)cc(OC)c(O)c3oc2c1 | 17% (inactive)
CC12OC(CC(O)C1O)n1c3ccccc3c3c4c(c5c6ccccc6n2c5c31)C(=O)N(CCN1CCCC1)C4=O (centres undefined) | 19.3% (inactive)
C=C1CC[C@@H]2C(C)(C)[C@H](O)CC[C@@]2(C)[C@@H]1COc1ccc2ccc(=O)oc2c1 | 24.5% (inactive)
COc1c2c(cc3c1C(=O)N[C@@H]1[C@@H](O)[C@@H](O)[C@H](O)C[C@@H]31)OCCO2 | 96.7% (inactive)
C=C1C(=O)O[C@H]2[C@H]1CC/C(COC(=O)NCc1ccc(Cn3c(=O)sn(-c4ccccc4)c3=O)cc1)=C\CC[C@@]1(C)O[C@@H]21 | 48.2% (inactive)
Cc1nc2sc(C(=O)Nc3ccccn3)c(N)c2cc1C(C)O (centres undefined) | 42.7% (inactive)
c1cc(OCCN2CCCC2)ccc1CNc1ccc2nc(CCC3CCCCC3)[nH]c2c1 | 62.8% (inactive)
Cc1nc([P+](c2ccccc2)(c2ccccc2)c2ccccc2)c(N2CCCCC2)o1 | 25.3% (inactive)
COc1cc(/C=N/NC(=O)c2ccc(-n3cc(-c4ccccc4)nn3)cc2)cc(OC)c1OC | 9.86% (active)
C=CN(C(=O)N1CCN(c2cc3c(cc2F)c(=O)c(C(=O)O)cn3C2CC2)CC1)c1nc(-c2ccc(Cl)cc2)cs1 | 60.3% (inactive)
COc1ccccc1/C=C/C(=O)Nc1ccc(F)cc1 | 89.8% (inactive)
CC(C)c1ccc2c(c1)CC[C@H]1[C@](C)(C(=O)OCC#CCN3CCCC3)CCC[C@]21C | 55.4% (inactive)
COc1ccc2c(O)c(/C=C3\N=Nc4ncccc43)oc2c1C[C@@H]1CCNC[C@H]1F | -33.2% (active)
c1ccc2cc(Cn3cc(CSc4nc5ccccc5s4)nn3)ccc2c1 | 84.8% (inactive)
COCC(=O)Oc1cc(-c2ccc(C)cc2C)c(OC(=O)COC)c(-c2ccc(C)cc2C)c1 | 45.1% (inactive)
Cc1nc2ccccc2c(/C=C/c2ccc(F)cc2)c1C(=O)/C=C/c1ccccc1 | 26.1% (inactive)
O=C1C=C(SCCO)C(=O)c2ccccc21 | 22.3% (inactive)
